About 25,000 (6.9%) of roughly 360,000 compounds were called active. Inconclusive results (about 9%) are left out. The sample as a whole holds a higher share of actives than the screen did. Unmarked numbers belong to inactive results. The call rests on the fitted dose curve; in most records, active means well fitted inhibition curve with a large enough effect; inconclusive means small, poorly fitted or top-dose-only effect; inactive means flat fitted curve, though single readings scatter.
Target: Luciferin 4-monooxygenase (Photinus pyralis) (UniProt P08659)
Assay: qHTS profiling assay for firefly luciferase inhibitor/activator using purifed enzyme and Km concentrations of substrates (counterscreen for miR-21 project); further: nearly all actives have a fitted effect of over 55% in size;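 on activity change, negative = inhibition: plate controls were vehicle for no effect and reference inhibitor for full effect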
Details: purified FLuc, luminescence inhibition; series mostly up to 57.5 µM; activity change, negative = inhibition: at the top concentration
How it was run: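 Purified P. pyralis luciferase (10nM final) with 10uM D-luciferin and 10uM ATP (Km levels) in 50mM Tris acetate pH 7.5, 10mM Mg acetate, 0.01% Tween-20, 0.05% BSA; qHTS 6-point titration, ~60 µM downward; luminescence read.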
Potency means the concentration at half of the fitted maximal effect.

Chain of Luciferin 4-monooxygenase (Photinus pyralis) (P08659 whole entry, looked up): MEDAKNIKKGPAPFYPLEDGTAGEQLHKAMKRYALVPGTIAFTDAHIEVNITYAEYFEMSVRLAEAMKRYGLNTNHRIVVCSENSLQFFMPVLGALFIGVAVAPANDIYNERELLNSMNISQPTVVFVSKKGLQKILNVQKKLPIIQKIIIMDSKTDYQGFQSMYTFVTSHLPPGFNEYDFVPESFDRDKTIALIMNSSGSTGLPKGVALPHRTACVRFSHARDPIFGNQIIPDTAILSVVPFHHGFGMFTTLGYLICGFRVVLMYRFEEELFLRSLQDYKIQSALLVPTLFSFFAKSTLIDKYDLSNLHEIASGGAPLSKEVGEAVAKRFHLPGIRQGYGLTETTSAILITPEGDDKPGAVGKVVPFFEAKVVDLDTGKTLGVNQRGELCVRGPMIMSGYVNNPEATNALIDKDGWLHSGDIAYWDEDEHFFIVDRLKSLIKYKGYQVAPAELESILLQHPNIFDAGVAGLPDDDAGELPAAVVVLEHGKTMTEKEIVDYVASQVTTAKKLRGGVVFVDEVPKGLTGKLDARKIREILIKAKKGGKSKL

Structure (SMILES)	activity change, negative = inhibition	Potency
O=S(=O)(NCC(c1ccco1)N1CCOCC1)c1cc(F)ccc1F (centres undefined)	-3.23%	–
CCC1C(=O)c2ccccc2N(C)C1=O (centres undefined)	3.54%	–
NC(=O)NC(CC(=O)NNC(=O)c1ccccn1)c1ccc(Cl)cc1 (centres undefined)	-1.76%	–
CCc1ccc(NC(=O)CSc2nc3c([nH]c4ccccc43)c(=O)n2-c2cccc(OC)c2)cc1	-3.31%	–
COc1ccc(C2c3c(oc4ccccc4c3=O)C(=O)N2Cc2ccc3c(c2)OCO3)cc1 (centres undefined)	-4.43%	–
CC1CCc2c(sc3c2C2=NS(=O)(=O)CCN2C=N3)C1 (centres undefined)	-12.8%	–
C/C(=C\c1ccco1)C1Nc2cccc3cccc(c23)N1	–	10.7 µM (active)
Cc1ccc2nc(COc3ccc(NC(=O)COc4ccccc4F)cc3)cc(=O)n2c1	-1.49%	–
COC(=O)[C@@H](NC(=O)Nc1cc(Cl)ccc1C)C(C)C	-4.44%	–
COc1ccc(CCn2cc3c(c2-c2ccc(Br)cc2)c(=O)n(C)c(=O)n3C)cc1OC	-4.89%	–
CCOC(=O)c1sc(NC(=O)/C=C/c2ccc(C(C)C)cc2)c(C(=O)OCC)c1C	-0.567%	–
Cc1ccc(C(=O)c2c(NC(=O)c3ccncc3)sc3c2CCCC3)cc1	3.4%	–
CCCCN(C(=O)C1=NN(c2cc(C)ccc2C)C(=O)CC1)c1c(N)n(CCC)c(=O)[nH]c1=O	-0.555%	–
COc1ccc(NS(=O)(=O)c2ccc(NC(=O)c3ccc(N(C)S(C)(=O)=O)cc3)cc2)cc1	8.07%	–
COc1ccc(-c2cc(C(=O)NCCCn3ccnc3)no2)cc1	-16.1%	–
CCOc1ccccc1/C=N/NC(=O)CNC(=O)COc1ccccc1	-20%	–
COc1ccc([C@H]2CC(=O)C=C(/C=C/c3ccccc3)C2)cc1	-29.8%	–
CSc1ncc(C(=O)Nc2ccc(C)cc2C)c(C)n1	-0.488%	–
O=C(Nc1cccc(Cl)c1)OCc1ccccn1	–	26.9 µM (active)
O=C(Nc1ccccc1N1CCCC1)c1ccc(F)c(S(=O)(=O)N2CCOCC2)c1	0.53%	–
COc1cc(CC(=O)Nc2nc(-c3ccc(F)c(F)c3)cs2)cc(OC)c1OC	5.45%	–
Cc1ccccc1CNC(=O)Cn1c(C)c2cnn(-c3ccccc3)c(=O)c2c1C	1.72%	–
O=C(/C=C/c1ccc(F)cc1)NCCNC(=O)/C=C/c1ccc(F)cc1	0.42%	–
O=c1[nH]c(N2CCOCC2)nc2ccccc12	-0.212%	–
COc1cc(SC)ccc1C(=O)NCCOc1ccccc1Cl	–	6.01 µM (active)
COc1ccccc1NC(=O)CSc1oc(-c2ccco2)nc1S(=O)(=O)c1ccc(Br)cc1	-4.64%	–

Structure (SMILES)	activity change, negative = inhibition	Potency
COc1ccccc1-c1nn(Cc2ccccc2)cc1C(=O)N1CCN(c2ncccn2)CC1	1.51%	–
O=C(c1cc2cc(Br)cc(Br)c2oc1=O)N1CCOCC1	0.0137%	–
Cc1cc(C)c(S(=O)(=O)N2CCC(C(=O)OCc3c(C)noc3C)CC2)c(C)c1	1.69%	–
Cc1ccc(NC(=O)CCC(=O)c2ccc(Br)cc2)cc1	-2.06%	–
CC(=O)c1cccc(Nc2ccc3cc(S(=O)(=O)N4CCC(C)CC4)ccc3n2)c1	0.763%	–
CCOC(=O)C1(Cc2ccccc2C)CCCN(C(=O)CCc2c(C)noc2C)C1 (centres undefined)	-2.5%	–
Cc1ccc(S(=O)(=O)N(C)CC(=O)OCC(=O)Nc2ccccc2)cc1	-3.85%	–
COc1ccc(/C(N)=N/OC(=O)Cc2ccccc2)cc1	–	19 µM (active)
CNC(=O)c1csc(-c2ccccc2)n1	-4.97%	–
Cc1cc(C)cc(NC(=O)NC2CCN(CC(=O)Nc3cccc(Cl)c3C)CC2)c1	-0.135%	–
Cc1ccc(Nc2nnc(-c3ccc(C)c(S(=O)(=O)N4CCCCC4)c3)c3ccccc23)cc1	-17.5%	–
O=C(Nc1ccc(Br)c2cccnc12)c1ccc(Cn2cc([N+](=O)[O-])cn2)o1	1.86%	–
Cc1nc2sc(C)c(C)n2c(=O)c1S(=O)(=O)NCCc1ccc(Cl)cc1	-6.21%	–
COc1cc(-c2cc3n(C)c(C)c(CCC(=O)Nc4ccc(F)cc4)c(=O)n3n2)cc(OC)c1OC	3.74%	–
CC(C)(CNC(=O)CNC(=O)C1CCCCC1)N1CCOCC1	-0.324%	–
COc1ccc(-n2nc(C(=O)NCCc3ccc(Cl)cc3)c3c4ccccc4n(C)c3c2=O)cc1Cl	-1.63%	–
Oc1cccc(/C=N/Nc2ccc(Cl)nn2)c1O	–	8.49 µM (active)
COc1ccc(C(=O)Nc2ccccc2C(=O)N/N=C/c2ccc(O)c(OC)c2)cc1	–	0.012 µM (active)
CCC(C(=O)Nc1cccc(Cl)c1C)n1nc(-c2ccc(C)cc2)ccc1=O (centres undefined)	3.5%	–
CN(C)S(=O)(=O)c1ccc(C(=O)N(Cc2cccnc2)c2nc3c(F)cc(F)cc3s2)cc1	-2.45%	–
CC(C)(C)c1ccc(C(=O)Nc2ccc3c(c2)CCCN3C(=O)c2cccs2)cc1	-13.7%	–
COc1ccc(/C=N/NC(=O)C2CC2)c(OC)c1OC	-6.25%	–
CCc1ccccc1NC(=O)CSc1nnc(-c2ccccc2)c(-c2ccccc2)n1	-4.53%	–
COC(=O)c1ccc(/C=C2/C(=O)Oc3ccccc32)cc1	–	2.69 µM (active)
Cc1c(CCC(=O)O)c(=O)oc2c(C)c(OCc3ccccc3Cl)ccc12	-3.32%	–
O=C(Nc1ccc(-c2nnc(-c3ccccc3)o2)cc1)C1CCCO1 (centres undefined)	–	3.38 µM (active)

Structure (SMILES)	activity change, negative = inhibition	Potency
O=C(NCc1ccccc1)c1ccc2c(c1)nc1n2CCCCC1	–	19 µM (active)
COc1cc(/C=N/NC(=O)Cc2ccccc2)cc(OC)c1OC	-1.02%	–
O=C(Cn1c(-c2cncs2)nc2ccccc21)NC1CCCC1	2.57%	–
N#CCN(C(=O)COC(=O)C1CC2CCCC(C1)C2=O)c1ccccc1 (centres undefined)	0.412%	–
CCOC(=O)c1csc(NC(=O)Nc2cccc(OC)c2)n1	-6.53%	–
Cn1c(=O)[nH]c(=O)c2c1nc(CN1CCN(c3ccccc3F)CC1)n2CCc1ccccc1	1.71%	–
COc1ccc2cc(-c3nc(Cl)c4c5c(sc4n3)CC(C)CC5)c(=O)oc2c1 (centres undefined)	-5.25%	–
O=C(CC1N=C2c3ccccc3N=C(SCc3ccc(F)cc3)N2C1=O)NCc1cccs1 (centres undefined)	-18%	–
Cc1noc(C)c1C(=O)Nc1ccccn1	20.3%	–
COc1ccc(OC)c(NC(=O)C2CCCN(S(=O)(=O)c3ccc4c(c3)CCCC(=O)N4)C2)c1 (centres undefined)	6.14%	–
Cc1nnc(N2CCC(C(=O)Nc3ccc(F)cc3)CC2)c2nn(-c3ccc(Cl)cc3)c(C)c12	0.139%	–
Nc1c(Cl)cc(-c2csc(N3CCCC3c3nc4cc(Cl)c(Cl)cc4n3CCOCCO)n2)cc1Cl (centres undefined)	-2.84%	–
Cn1nnc2cc(C(=O)NCCC3=CCCCC3)ccc21	–	5.36 µM (active)
CCc1ccc(CNC(=O)c2ccc(CS(=O)c3ccc(Br)cc3)o2)cc1 (centres undefined)	-16.3%	–
CC1Cc2ccccc2N1C(=O)CSc1nnc(C2CC2)n1C (centres undefined)	0.0229%	–
COc1ccc(CNc2nc(-c3ccc(Cl)cc3)nn2S(=O)(=O)c2ccc(C)cc2)cc1	-0.551%	–
Oc1c(CN2CCCC2)cc(COCc2ccccc2)c2cccnc12	1.01%	–
COc1ccc(NC(=O)CN(C)C(=O)c2cc(-c3ccc(C)o3)nc3ccccc23)cc1	–	3.38 µM (active)
CCN(CC)c1ccc(NC(=O)CN2C(=O)c3cccnc3Oc3ccc(Cl)cc32)c(C)c1	-1.44%	–
N/C(=N\OC(=O)/C=C/c1ccccc1)c1ccc(Br)cc1	-17%	–
COc1ccc(C(=O)OC(C)C(=O)NC2CCCC2)cc1S(=O)(=O)N1CCOCC1 (centres undefined)	0.5%	–
CN(C)c1ccnc(Nc2ccc(F)cc2)c1C#N	1.3%	–
CCC(=O)NC(=Nc1nc2ccccc2s1)NC(=O)CC	–	3.79 µM (active)
N/C(Cc1ccc([N+](=O)[O-])cc1)=N\OC(=O)C1CCCCC1	-3.28%	–
CC(=O)c1c(Nc2ccccc2)sc(C(=O)c2ccccc2)c1C	-3.32%	–
COc1ccc(C(=O)NC2CC2)cc1OC1CCN(Cc2cnn(C)c2)CC1	4.8%	–

Structure (SMILES)	activity change, negative = inhibition	Potency
CN(CC(=O)Nc1ccccc1C(F)(F)F)C(=O)Cc1ccccc1F	0.869%	–
Cc1ccc(SCC(=O)c2cc(C)c(OC(=S)N(C)C)c(C)c2)cc1	–	8.49 µM (active)
O=C(O)CCC(=O)Nc1ccc(N2CCOCC2)cc1	-7.99%	–
O=C(NCc1ccncc1)c1cccc(NS(=O)(=O)c2ccc(F)c(F)c2)c1	11.6%	–
Cc1ccc(CNC(=O)CCc2c(C)nc3c(c(C)nn3-c3ccccc3)c2C)cc1	-3.65%	–
Cc1cc(C(=O)COC(=O)CCCN2C(=O)c3ccccc3C2=O)c(C)n1C	–	23.9 µM (active)
COc1ccc(CCNc2ncnc3onc(-c4ccc(Cl)cc4)c23)c(OC)c1	0.978%	–
CC(=O)c1ccc(NC(=O)c2ccc3c(Cl)c4c(nc3c2)CCCC4)cc1	3.57%	–
Cc1cc(Cl)ccc1C(=O)C1CCCN(C(=O)c2nonc2C)C1 (centres undefined)	0.226%	–
CC(NC(=S)Nc1ccc(OC(F)F)cc1)c1ccc(F)cc1 (centres undefined)	1.73%	–
COc1ccccc1OCC(=O)O/N=C(\N)c1ccccn1	–	19 µM (active)
CCCSc1nc2[nH]ncc2c(=O)[nH]1	-0.474%	–
COc1cc(OC)cc(C(=O)Nc2nnc(SCC(=O)NCC3CCCO3)s2)c1 (centres undefined)	–	15.1 µM (active)
CCOc1ccccc1NC(=O)CCn1cnnn1	2.57%	–
CCCCCOC(=O)c1ccc(N2C(=O)C3C4C=CC(C4)C3C2=O)cc1 (centres undefined)	-15.4%	–
CCOc1ccc(NC(=O)CN(Cc2ccccc2)S(=O)(=O)c2ccc(Cl)cc2)cc1	-5.84%	–
O=C(OCc1nnc(-c2ccccc2)o1)c1cc(=O)[nH]c2ccccc12	4.33%	–
Cc1cc(/C=N/NC(=O)c2cccnc2)c(C)n1CC(C)C	–	7.57 µM (active)
C/C(=N\OC(=O)c1ccccc1)c1c(C)nc2cc(C)ccn12	-9.53%	–
C=CCc1cccc2cc(C(=O)Nc3ccc(NC(C)=O)cc3)c(=O)oc12	1.63%	–
Cc1cc(C)c2oc(C(=O)Nc3ccc(S(=O)(=O)Nc4nccc(C)n4)cc3)cc(=O)c2c1	-0.483%	–
Cc1nn(C)cc1S(=O)(=O)N1CCN(c2ccc(F)cc2)CC1	1.56%	–
COc1cc(C2C(C(=O)c3sc(C)nc3C)=C(O)C(=O)N2CCN(C)C)cc(OC)c1OC (centres undefined)	-2.01%	–
O=C(CN1CCN(C(=O)c2cccc(F)c2)CC1)Nc1ccccc1F	2.19%	–
COc1ccc(/C=C/C(=O)Nc2ccc3c(c2)OCCO3)cc1OC	–	23.9 µM (active)
CN(c1ccccc1)c1ccc(/C=c2\s/c(=C(/C#N)C(=O)C(C)(C)C)n(Cc3ccco3)c2=O)cc1	–	15.1 µM (active)

Reference: PubChem BioAssay AID588342 (National Center for Advancing Translational Sciences (NCATS), 2011)
